# Sampled rows, rich in hits. Any-hit rate of the full collection: about 22%.
# Shiga inhibitor: inhibitors of Shiga toxin in Vero cells | Vero cells, Shiga toxin protein synthesis inhibition reporter | inhibition, % at 38.7 µM | hit rate 9.2% among 290,000 | AID 2315; in the data active means inhibition mostly above about 28%, no sharp cut-off; inactive means mostly below about 43%; further: 0% is about no effect
# Cycloheximide cs: affects cycloheximide protein synthesis inhibition readout, counter-screen. cell reporter, cycloheximide protein synthesis inhibition counterscreen. max response, %. hit rate 12% among 300,000. AID 2314; in the data active means max response mostly above about 13%, no sharp cut-off; inactive means mostly below about 14%; further: read at 38.3 µM for the half of the compounds with a filed dose; 0% is about no effect
# LmPK inhibitor: inhibitors of Leishmania mexicana pyruvate kinase; hit rate 0.37% among 290,000; AID 1721; Potency, µM (top dose mostly 57.5 µM), for the others: top-dose activity change, negative = inhibition, most hits filed as inhibitors; purified LmPK, Kinase-Glo ATP luminescence, 1 h; further: potency means the concentration at half of the fitted maximal effect; on the % scale 0 is the no-effect control and ±100 the full control effect
# Target sequence (Q27686 whole entry, looked up): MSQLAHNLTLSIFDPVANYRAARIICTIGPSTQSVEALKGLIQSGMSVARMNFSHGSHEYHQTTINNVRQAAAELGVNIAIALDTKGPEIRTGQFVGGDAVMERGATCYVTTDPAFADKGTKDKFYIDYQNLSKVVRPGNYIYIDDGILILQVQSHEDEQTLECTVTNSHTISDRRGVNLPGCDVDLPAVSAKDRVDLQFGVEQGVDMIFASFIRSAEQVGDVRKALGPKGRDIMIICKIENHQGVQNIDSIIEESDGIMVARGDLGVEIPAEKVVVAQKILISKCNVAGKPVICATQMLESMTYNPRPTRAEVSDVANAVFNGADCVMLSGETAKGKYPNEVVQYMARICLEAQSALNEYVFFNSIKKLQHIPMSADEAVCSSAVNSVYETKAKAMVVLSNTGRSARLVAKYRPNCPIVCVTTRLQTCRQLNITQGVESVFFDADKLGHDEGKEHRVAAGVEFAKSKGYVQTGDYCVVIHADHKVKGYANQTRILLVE
#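 In 50 mM imidazole pH 7.2 with 7 mM MgCl2, LmPK (0.1 nM) turned over PEP (0.5 mM) and ADP (0.1 mM) for 1 h at room temperature. Luciferase read-out of ATP.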
# Pf growth 96h: inhibits malaria parasite growth, 96 h | P. falciparum luciferase reporter growth, 96 h | Potency, µM (top dose mostly 28.7 µM), for inactives: at the top dose activity change, negative = inhibition, hits mostly inhibitors | hit rate 6.9% among 320,000; further: potency means the concentration at half of the fitted maximal effect; on the % scale 0 is the no-effect control and ±100 the full control effect
#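 Compounds incubated with erythrocytes infected by luciferase-expressing P. falciparum (2% hematocrit, 0.05% parasitemia final) for 96 hours, 37 C in 5% CO2. Growth inhibition scored as decreased luciferase luminescence.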
# Pf growth 48h: P. falciparum growth inhibition at 48 hours (one generation); Potency, µM (titrated, usually from 28.7 µM), inactives show top-dose activity change, negative = inhibition, usual class: inhibitors; hit rate 5.9% among 310,000; P. falciparum luciferase growth in erythrocytes, 48 h; AID 504832; further: potency means the concentration at half of the fitted maximal effect; on the % scale 0 is the no-effect control and ±100 the full control effect
#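 Luciferase-expressing P. falciparum in infected erythrocytes (2% hematocrit, 0.1% parasitemia final) in RPMI 1640/0.5% Albumax were exposed to compound for 48 hours at 37 C, 5% CO2; growth read as luminescence.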
# * marks the source's active call; other numbers are inactive results; u = inconclusive; x = no result given; [ ] = another dose, or the depositor's remark. Unless noted, the call rests on the fitted dose curve; in most records, active means well fitted inhibition curve with a large enough effect; inconclusive means small, poorly fitted or top-dose-only effect, or another doubt; inactive means no such curve, though single readings can be large or run the other way.
SMILES,Shiga inhibitor,Cycloheximide cs,LmPK inhibitor,Pf growth 96h,Pf growth 48h
O=C(CCN1C(=O)C2C3C=CC(C4CC34)C2C1=O)Nc1ccc(Cl)cc1O (configuration not stated),-6.4,-2.6,-3.4%,-2.5%,u
Cc1ccc(C(=O)COc2ncnc3cc(Cl)ccc23)cc1,16.5,-1.6,2.3%,44.9%,u
Cc1cc(=O)oc(C)c1C(=O)Nc1ccc(F)cc1,21.4,-0.7,-0.5%,78.5%,40.9%
COc1ccc(S(=O)(=O)N2CCCCC2)cc1NC(=O)C1CC(=O)N(Cc2ccccc2)C1 (configuration not stated),x,x,x,11.7µM*,13.1µM*
Cc1nc(-c2ccccc2)nc2[nH]c(C(C)C)cc(=O)c12,-3.9,-2.7,2.4%,5.2%,-27.3%
COc1ccc(N2CCN(C3CC(=O)N(Cc4ccccc4)C3=O)CC2)cc1 (configuration not stated),2.8,4.2,5.4%,-26.7%,-10.9%
COc1cc(CNc2ccc(N3CCCC3)cc2)ccc1OCc1ccccc1,54.8*,41.9*,-9.0%,7.9%,8.28µM*
Cc1cc(C)n(CC(O)COc2ccccc2)n1 (configuration not stated),-20.8,-1.5,-2.8%,-0.1%,u
CC(C)(C)c1cc(-c2n[nH]c(=S)n2-c2ccccc2F)n[nH]1,73.9*,40.3*,14.1µM*,14.5%,25.7%
CSc1ccc(CNC2CN3CCC2CC3)cc1 (configuration not stated),15.6,-2.1,0.6%,1.65µM*,3.0%
O=C(CN1CCN(S(=O)(=O)c2ccc(F)c(Cl)c2)CC1)N1CCNC1=O,x,x,x,18.8%,-5.1%
CN(C(=O)CN1C(=O)S/C(=C\c2ccccc2)C1=O)C1CCS(=O)(=O)C1 (configuration not stated),2.5,-1.2,1.3%,13.1µM*,-6.9%
CC(C)C(=O)Nc1nnc(CCc2ccccc2)s1,30.0,18.7*,1.7%,3.1%,-3.3%[0.00184 µM]
CC[n+]1c(/C=C/C=C/N(C(C)=O)c2ccccc2)sc2cc(OC)ccc21,-6.0,-1.5,-11.7%,12.9%,9.28µM*
Cc1ccc(CN2CCNC(=O)C2CC(=O)N(C)CCc2ccccc2)cc1 (configuration not stated),0.9,-1.2,-3.4%,7.38µM*,u
Cn1c(CN2CCN(C(=O)c3ccccc3Cl)CC2)nc2cc([N+](=O)[O-])ccc21,-5.8,-4.2,7.4%,-10.9%,4.1%
CSc1ccc(CN2CCC(Oc3ccc(C(=O)N4CCCC4)cc3)CC2)cc1,-26.7,-6.9,8.3%,-7.7%,u
COc1cc(-c2[nH]ncc2CN2CCN(c3cccc(C)n3)CC2)cc(OC)c1OC,13.4,-2.8,3.5%,4.15µM*,9.28µM*
CCOc1cc(OCC)c(C(C)=O)cc1OCC,x,x,x,u,97.0%
COc1ccc(CCNC(=O)c2cc3c(=O)n4ccccc4nc3n(C3CCCCC3)c2=N)cc1OC,-11.7,-11.0,-6.0%,10.4µM*,u
O=C(CSc1ncn(-c2ccccc2)n1)c1cccs1,88.4*,63.5*,-0.8%,x,107.0%
Cc1ccc2c(c1)c1c(n2C)-c2[nH]ncc2CC1,78.4*,15.0*,4.4%,43.9%,94.3%
COc1cc(-c2nnc(SCC(=O)/C(C#N)=C(\C)N)o2)cc(OC)c1OC,-13.1,-1.4,-1.0%,9.28µM*,u
COc1ccc(/C=C/C(=O)OCC(=O)Nc2ccc(N3CCOCC3)cc2)cc1OC,-4.3,-0.7,-0.7%,-0.2%,35.9%
COc1ccc(-n2nc3c(N4CCCC(C(=O)NCc5ccccc5C)C4)nnc(C)c3c2C)cc1 (configuration not stated),x,x,x,2.08µM*,11.7µM*
SMILES,Shiga inhibitor,Cycloheximide cs,LmPK inhibitor,Pf growth 96h,Pf growth 48h
CCCOc1ccccc1NC(=O)CC1Nc2ccccc2NC1=O (configuration not stated),8.6,-3.5,-0.6%,27.1%,9.28µM*
O=C(NCC(c1ccco1)N1CCCC1)c1cccc(S(=O)(=O)Nc2ccc(F)cc2)c1 (configuration not stated),x,x,x,14.7µM*,13.1µM*
CC(NC(=O)c1ccccc1NS(=O)(=O)c1ccc(CCC(=O)O)cc1)c1ccccc1 (configuration not stated),-3.3,-3.0,3.9%,5.3%,u
CCC(C)NC(=O)c1ccc(CSCc2ccc(Cl)cc2)o1 (configuration not stated),1.9,-0.5,1.9%,12.1%,u
Cc1cccc(Cn2c(N3CCN(C)CC3)nc3c2c(=O)[nH]c(=O)n3C)c1,-3.8,1.2,-1.2%,u,14.7%
O=c1[nH]c(C2CCCN(S(=O)(=O)c3ccccc3)C2)nc2c1nnn2Cc1ccccc1Br (configuration not stated),-10.8,0.7,2.1%,u,u
COc1ccc(C(=O)N2CCCN(C)CC2)cc1S(=O)(=O)N1CCCc2ccccc21,51.3*,25.9*,-0.1%,u,-16.8%
COc1ccc(CC(=O)Oc2ccc(Br)cc2F)cc1S(=O)(=O)N1CCOCC1,x,x,x,21.4%,11.3%
O=C(CO)N/N=C/c1ccccc1F,-18.2,-1.0,-2.8%,35.1%,-8.3%
O=C(CC1Sc2ncnn2C1=O)Nc1ccc(Cl)cc1 (configuration not stated),-1.2,-0.1,4.2%,-3.0%,5.3%
Cc1ccc(N2C(=O)N3[C@H]4c5ccccc5OC[C@@H]4[C@@H](c4ccccc4)[C@@]3(C)C2=O)cc1,-1.9,-2.1,-1.4%,8.28µM*,u
Cc1ccc(SC2=C(Sc3ccc(C)cc3)C(=O)c3ccccc3C2=O)cc1,36.7*,28.4*,u,0.738µM*,0.415µM*
CC(=O)N[C@H](CC(C)C)C(=O)O,x,x,x,-14.8%,-11.7%
CC1CCc2c(sc(NC(=O)c3ccccc3C(=O)O)c2C#N)C1 (configuration not stated),42.8,9.9,1.1%,-21.0%,0.0%
Cc1ccc(-n2c(-c3ccccc3)nnc2-c2cccs2)cc1,-3.4,9.7,2.4%,4.8%,1.7%
COc1ccc(/C=N/NC(=O)c2nnn(-c3nonc3N)c2CN(C)c2ccccc2)cc1,-6.1,-2.4,0.0%,-0.1%,11.1%
COc1ccc(C(=O)NCC(=O)OCC(=O)Nc2sccc2C#N)cc1OC,36.1*,22.3*,-4.0%,31.4%,60.1%
O=C(O)c1ccccc1O[C@@H]1O[C@H](C(=O)O)[C@@H](O)[C@H](O)[C@H]1O,-5.6,13.7,x,x,x
Cc1c(CN(C)C)c2c(n1C)C(=O)c1ccc(Br)cc1-2,-15.9,-2.6,1.4%,11.7µM*,u
COc1cc(CNC(C)(C)CO)ccc1OCC(=O)NC(C)(C)C,19.3,-1.0,1.5%,7.1%,-1.6%
CC(=O)c1cccc(OCc2cc(C(=O)N3CC4C[C@@H]5CC3C[C@H](C4)C5)no2)c1,35.7,28.8*,3.8%,16.2%,u
O=[N+]([O-])c1ccc(COc2cccc(CNc3ccc(Br)cc3)c2)cc1,-2.9,-0.2,-1.7%,u,-21.3%
CCNC(=O)COC(=O)/C=C/c1cccc(F)c1,-4.5,-3.1,-0.3%,9.3%,8.4%
O=C(NCC(c1ccco1)N1CCCC1)c1cn(-c2ccccc2)nc1-c1ccc(F)cc1 (configuration not stated),x,x,x,8.28µM*,u

# High-throughput results as filed in PubChem BioAssay.
